Inconclusive results are not listed. Calls of active or inactive are those of the source. Rule for the calls: active = hit-call score of the fitted dose curve at least 0.9, where 1 is the maximum; inconclusive = response in the unintended direction; inactive = score below 0.9.

Glyceraldehyde-3-phosphate dehydrogenase (Homo sapiens), sequence (P04406 whole entry, looked up): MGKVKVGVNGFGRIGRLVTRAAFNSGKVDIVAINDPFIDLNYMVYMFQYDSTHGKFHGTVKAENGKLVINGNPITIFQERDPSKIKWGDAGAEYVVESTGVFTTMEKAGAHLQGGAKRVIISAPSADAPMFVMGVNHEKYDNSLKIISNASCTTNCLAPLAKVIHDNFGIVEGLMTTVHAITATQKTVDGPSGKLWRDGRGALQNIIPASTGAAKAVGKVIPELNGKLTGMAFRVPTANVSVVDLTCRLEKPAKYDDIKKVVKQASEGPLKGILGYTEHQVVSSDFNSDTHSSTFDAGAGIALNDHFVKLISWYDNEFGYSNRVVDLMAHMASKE

Read-out in the test: Glyceraldehyde-3-phosphate dehydrogenase (Homo sapiens) (UniProt P04406)
The test is described as follows: CLD_GAPDH_48hr: CellzDirect (CLD) Gene Expression Assay for Baseline Control (Glyceraldehyde 3-phosphate dehydrogenase) at 48 hours (AID 2283706).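 Note: active means higher GAPDH mRNA than DMSO vehicle.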 The procedure: CLD_48hr is a cell-based, multiplexed-readout assay that uses hepatocyte, a human liver primary cell, with measurements taken at 48 hours after chemical dosing in a 96-well plate.CLD_GAPDH_48hr is one of 16 assay component(s) measured or calculated from the CLD_48hr assay. It is designed to make measurements of mRNA induction, a form of inducible reporter, as detected with chemiluminescence signals by Quantitative Nuclease Protection Assay (qNPA) technology.Data from the assay component CLD_GAPDH_48hr was analyzed at the endpoint, CLD_GAPDH_48hr, in the positive analysis fitting direction relative to DMSO as the negative control and baseline of activity. Using a type of inducible reporter, gain-of-signal activity can be used to understand changes in the reporter gene as they relate to the gene GAPDH. Furthermore, this assay endpoint can be referred to as a secondary readout, because this assay has produced multiple assay endpoints where this one serves a background control function. To generalize the intended target to other relatable targets, this assay endpoint is annotated to the background measurement intended target family, where subfamily is baseline control.
Human hepatocyte cultures were treated daily for two consecutive days with fresh dosing solutions containing appropriate concentrations of the 320 ToxCast chemicals (chemical identities were blinded to CellzDirect and other ToxCast collaborators), vehicle control (0.2% DMSO), and positive control inducers as summarized in Table 1. Due to the large number of treatment groups and chemicals examined, the ToxCast chemicals were divided into two groups (spanning two independent cultures of hepatocytes from separate donor preparations (Hu778: ToxCast plates 1 and 2; Hu776: ToxCast plates 3 and 4). Each preparation of human hepatocyte cultures was treated with respective vehicle control, medium only control, set of six positive controls/reference chemicals for the five hepatic receptor pathways, and a subset of eight of the ToxCast chemicals (indoxacarb, pyrithiobac-sodium, norflurazon, cyhalofop-butyl, methomyl, thiram, acetochlor, and propiconazole). These replicate data, coupled with internal replicates designed within the blinded ToxCast chemical library, provided additional data to evaluate interindividual differences between hepatocyte preparations and their potential impact on chemical profiles.Cell morphology and integrity were evaluated using phase-contrast microscopy as an indicator of hepatocyte cell health (Tyson & Green, 1987). Cultures for each treatment group (i.e., media, vehicle [0.2% DMSO], positive control inducers [multiple concentrations], and the ToxCast chemicals [multiple concentrations]) were observed and cell morphology was assessed relative to vehicle control cultures at each harvest time point (0, 6, 24, or 48 h). […] Images were evaluated at the conclusion of the study to assess changes in cell integrity and account for the effects of chemical exposure on uncharacteristic changes in concentration-dependent gene expression profiles. The results from these determinations of apparent cytotoxicity were annotated (yes/no) alongside the corresponding qNPA data for reference.At the conclusion of each treatment period, hepatocyte cultures (96-well) were washed with 1 volume of HBSS, lysed by addition of 25 ul ArrayPlate lysis buffer (HTG, Tucson, AZ), and 70 ul/well of Denaturation Oil, denatured by incubation at 95C for 10 min, and frozen at approximately -70C until analysis by nuclease protection assay (qNPA) (Roberts et al., 2007). For qNPA analysis, cell lysates were thawed at 50C for approximately 30 min, qNPA probes were added, and samples were incubated at 95C for 10 min to begin the detection process by denaturing the target RNA, dissociating the duplexes and secondary structure hybridization. At the conclusion of the hybridization period, S1 nuclease reagent was added to each sample to digest all nonprotected nucleotides at 50C for 60-90 min. […]
With `CC(C)=CC1C(C(=O)OCc2coc(Cc3ccccc3)c2)C1(C)C` (stereo unspecified), the result was inactive. `CCCN(CC)CC1COC2(CCC(C(C)(C)C)CC2)O1` (stereo unspecified): the compound was classed as inactive. In the case of `Nc1cnn(-c2ccccc2)c(=O)c1Cl`, the compound was called inactive. Next, `COC(=O)NS(=O)(=O)c1ccc(N)cc1`: “inactive”. Next, `Clc1nc(Cl)nc(Nc2ccccc2Cl)n1`: “inactive”; `COc1cc(Cl)c(OC)cc1Cl`: “inactive”. Next, `Cc1nc(N(C)C)nc(OC(=O)N(C)C)c1C`: “inactive”; `CC(C)N1C(=O)c2ccccc2NS1(=O)=O`: “inactive”; `O=C(O)c1c(Cl)ccc2cc(Cl)cnc12`: “inactive”.

Regarding `Clc1cccc(C(Cl)(Cl)Cl)n1`, the result was inactive.

Consider `C=CCOC(=O)C(C)(C)OC(=O)c1cc(-n2c(=O)cc(C(F)(F)F)n(C)c2=O)ccc1Cl`, for which the outcome was inactive. As for `Cc1ccc(N=CN(C)C=Nc2ccc(C)cc2C)c(C)c1`, the entry is “inactive”; as for `COCC(C)N(C(=O)CCl)c1c(C)csc1C` (stereo unspecified), “inactive”; as for `CC1(C)CON(Cc2ccccc2Cl)C1=O`, “inactive”.

`CCOc1nc(C(Cl)(Cl)Cl)ns1`: the outcome was inactive.

Take `Cc1cnc(C2=NC(C)(C(C)C)C(=O)N2)c(C(=O)O)c1` (stereo unspecified): the result was inactive. As for `CS(=O)(=O)c1cc(C(F)(F)F)ccc1C(=O)c1cnoc1C1CC1`, the entry is “inactive”; as for `CCCC(=NOCC)C1=C(O)CC(CC(C)SCC)CC1=O` (stereo unspecified), “inactive”. Next, `CC(C)C1(C)N=C(c2ncccc2C(=O)O)NC1=O` (stereo unspecified): “inactive”; `C=C(C)CN(CC)c1c([N+](=O)[O-])cc(C(F)(F)F)cc1[N+](=O)[O-]`: “inactive”.

Consider `CCOP(=O)(OCC)Oc1nc(Cl)c(Cl)cc1Cl`, for which the compound was classed as inactive. Next, `CN=C=S`: “inactive”; `COP(=O)(OC)O/C(C)=C/C(=O)N(C)C`: “inactive”; `COCc1cnc(C2=NC(C)(C(C)C)C(=O)N2)c(C(=O)O)c1` (stereo unspecified): “inactive”. Consider `CNC(=O)N(C)c1nnc(C(C)(C)C)s1`, for which the compound was classed as inactive. On to `CS(=O)(=O)c1ccc(C(=O)C2C(=O)CCCC2=O)c([N+](=O)[O-])c1`, for which the compound was called inactive.

The record behind these values is PubChem BioAssay (EPA / NIEHS).
